# Shown are actives, neighbours in structure and some others; about 2.4% of the full set was active somewhere.
# Luciferase inh: firefly luciferase inhibition; P08659; purified firefly luciferase, luminescence, 8 min; Potency, µM (top dose mostly 57.1 µM), without a hit: at the highest dose activity change, negative = inhibition, actives largely listed as inhibitors; 72,000 tested, 2.2% active; AID 411; further: on the % scale 0 is the no-effect control and ±100 the full control effect; nearly all actives have a fitted effect of over 40% in size
# Target sequence (P08659 whole entry, looked up): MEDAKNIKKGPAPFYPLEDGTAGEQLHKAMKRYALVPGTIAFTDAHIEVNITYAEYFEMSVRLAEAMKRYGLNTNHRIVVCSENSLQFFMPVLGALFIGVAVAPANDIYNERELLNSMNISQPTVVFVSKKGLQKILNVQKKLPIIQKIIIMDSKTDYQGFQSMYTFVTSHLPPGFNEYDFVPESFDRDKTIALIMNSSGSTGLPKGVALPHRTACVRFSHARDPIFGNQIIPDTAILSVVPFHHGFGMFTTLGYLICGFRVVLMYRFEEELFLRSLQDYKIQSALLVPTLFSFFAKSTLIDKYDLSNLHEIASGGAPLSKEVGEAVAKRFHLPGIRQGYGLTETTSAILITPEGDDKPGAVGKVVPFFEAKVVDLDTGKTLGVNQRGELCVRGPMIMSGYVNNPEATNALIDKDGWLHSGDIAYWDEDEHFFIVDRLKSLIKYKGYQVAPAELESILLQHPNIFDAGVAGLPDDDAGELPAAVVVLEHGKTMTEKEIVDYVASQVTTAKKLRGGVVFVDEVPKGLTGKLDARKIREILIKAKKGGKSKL
#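 Here, luciferase activity is measured as luminescence following an 8 min room-temperature reaction at 10 uM ATP, pH 7.2. Every library sample is titrated.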
# p53ts 39C kill: cytotoxicity in p53ts cells at nonpermissive temperature; H1299-p53A138V viability at 39C, ATP luminescence, 24 h; Potency, µM (doses to about 46.1 µM), for the others: top-dose activity change, negative = cell killing, hits mostly cytotoxic; 130,000 tested, 1.5% active; AID 902; further: on the % scale 0 is the no-effect control and ±100 the full control effect; nearly all actives have a fitted effect of over 55% in size
# p53ts 32C kill: cytotoxicity in p53ts cells at permissive temperature; H1299-p53A138V at 32C, ATP luminescence viability, 24 h; Potency, µM (doses to about 46.1 µM), without a hit: top-dose activity change, negative = cytotoxicity, most hits filed as cytotoxic; 130,000 tested, 0.93% active; AID 924;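 further: 0% = DMSO and -100% = full killing by reference compound; nearly all actives have a fitted effect of over 55% in size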
#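 H1299-p53 A138V cells (temperature-sensitive p53) exposed 24 h to up to 46 uM compound at 32C, where p53 is wild-type in conformation. Viability read as ATP luminescence and normalised to DMSO and 100 uM tamoxifen. AC50 fitted with the Hill equation.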
# IkB signaling: suppresses IkB signaling in ABC-DLBCL reporter cells | ABC-DLBCL IkBa-CBG/CBR dual luciferase ratio, 4 h; response scale: scaled: untreated 0%, proteasome inhibitor 100% | Potency, µM (doses to about 57.1 µM), for the others: at the top dose IkBa stabilization activation | 110,000 tested, 0.04% active | AID 445; active means well fitted curve in the direction sought with a large enough effect in the signal ratio, not every such curve was filed as active; inconclusive means small, poorly fitted or top-dose-only effect, or a change in a side signal; the % refers to the signal ratio;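 further: the direction sought is a rising ratio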
#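 In this assay, an IκBα–CBG68 fusion accumulates when IKK-driven degradation is blocked; native CBR normalizes for cell number. OCI-Ly3 cells were treated 4 h with compound and doxycycline, then green and red light read after Chroma-Glo addition.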
# Peg3 imprint: induces erasure of genomic imprints in mouse ES cells | Potency, µM (doses to about 60.7 µM), without a hit: at the top dose activity change, positive = activation, most hits filed as activators | mouse ES Peg3-LacZ reporter, beta-gal luminescence, 40 h | AID 1948 | 110,000 tested, 0.02% active
#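 Each well holds 300 Peg3LacZ-Neo (maternal) female ES cells incubated 40 h at 37C, 5% CO2. LacZ is measured by BetaGlo luminescence, with AC50 and maximum efficacy derived from dose-response curves.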
# * hit, by the source's call; ? = inconclusive; . = no result shown; [ ] = remark or other dose. Unless noted, the call rests on the fitted dose curve; in most records, active means well fitted curve in the direction sought with a large enough effect; inconclusive means small, poorly fitted or top-dose-only effect, or another doubt; inactive means no such curve, though single readings can be large; an effect the other way counts as inactive or inconclusive. Potency means the concentration at half of the fitted maximal effect.
SMILES,Luciferase inh,p53ts 39C kill,p53ts 32C kill,IkB signaling,Peg3 imprint
CCOc1ccc(C(=O)Nc2cccc(C)n2)cc1,12.6µM*,?,5.01µM*,30.1%,.
O=C(Nc1ccc(CN2CCOCC2)cc1)c1cc2ccccn2n1,3.98µM*,6.31µM*,5.01µM*,5.8%,-87.7%
Cc1ccsc1C(=O)OCC(=O)N1CCOCC1,4.5%,-3.4%,-7.5%,-1.9%,-65.6%
CCN1CCN(c2cc(C)c3cc(NC(=O)c4cc(OC)c(OC)c(OC)c4)ccc3n2)CC1,.,-30.0%,-8.2%,3.4%,-8.4%[10.9 µM]
COc1ccc(Cn2ccn(Cc3cccc(Cl)c3)c(=O)c2=O)cc1,.,?,-13.2%,1.7%,-5.5%[10.9 µM]
COc1ccc(CCNC(=O)Cn2nnc(-c3cccc(C(F)(F)F)c3)n2)cc1OC,.,19.6%,-7.3%,-0.2%,-16.7%[10.9 µM]
O=C(Nc1ccc(CN2CCOCC2)cc1)c1ccccc1F,.,-18.5%,?,.,.
CCOc1ccc(OCC(=O)N2CCOCC2)cc1,-0.8%,4.1%,0.9%,1.1%,0.6%
O=C(Nc1ccc(NC(=O)c2cc3ccccc3o2)cc1)c1ccccc1,.,-2.3%,-2.1%,3.4%,-12.8%[10.9 µM]
Cc1cc(N2CCN(C)CC2)nc2ccc(NC(=O)c3ccc(C(C)(C)C)cc3)cc12,.,20µM*,15.8µM*,?,-19.3%[10.9 µM]
COc1cccc(NC(=O)CSc2nc3ccc(NC(=O)c4ccco4)cc3s2)c1,.,?,?,1.5%,-30.4%[10.9 µM]
CCOC(=O)c1ccc2c(c1)sc1nc(-c3ccc(OCC)cc3)cn12,.,-16.7%,-6.6%,-0.2%,-15.2%[10.9 µM]
CCOC(=O)c1ccc(NC(=O)c2nsc3ccccc23)cc1,.,12.6µM*,?,?,-47.2%[10.9 µM]
COc1ccc2cc(-c3nc4ccc(C(=O)O)cc4[nH]3)c(=O)oc2c1,.,2.51µM*,1.58µM*,?,-91.2%[10.9 µM]
CC(=O)Nc1ccc(NC(=O)c2cc(-c3ccc4c(c3)OCCO4)on2)cc1,.,1.58µM*,?,0.3%,-12.1%[10.9 µM]
O=C(OCC1OC(OC(=O)c2cc(O)c(O)c(OC(=O)c3cc(O)c(O)c(O)c3)c2)[C@@H](OC(=O)c2cc(O)c(O)c(OC(=O)c3cc(O)c(O)c(O)c3)c2)C(OC(=O)c2cc(O)c(O)c(OC(=O)c3cc(O)c(O)c(O)c3)c2)C1OC(=O)c1cc(O)c(O)c(OC(=O)c2cc(O)c(O)c(O)c2)c1)c1cc(O)c(O)c(OC(=O)c2cc(O)c(O)c(O)c2)c1 (stereo not given in full),.,6.31µM*,10µM*,.,-82.9%
Cc1sc2nc3ccc(N4CCCC4)nn3c(=O)c2c1C,?,?,-29.0%,-0.9%,-14.5%
N#Cc1c(N2CCCC2)nc(N)c2c(N)nc(N3CCCC3)cc12,-46.4%,14.5%,12.6µM*,0.3%,-13.6%
COc1ccccc1OC[C@H](O)CN1CCN(CC(=O)Nc2c(C)cccc2C)CC1,0.1%,10.7%,2.8%,2.0%,.
O=C(Nc1ccc(Cl)cn1)c1cc2ccccc2o1,7.94µM*,?,12.6µM*,?,-60.2%
COc1ccc(N2CCN(C(=O)C3CCN(S(=O)(=O)c4cccc5nonc45)CC3)CC2)cc1,.,-7.7%,6.7%,1.5%,-11.0%[10.9 µM]
O=C(Nc1ccccc1)N(O)c1ccc(Cl)cc1,12.6µM*,-16.7%,-13.9%,2.8%,-56.4%
O=C(Nc1ccc(F)cc1)c1cn(-c2ccccc2)nc1-c1ccncc1,.,6.8%,6.6%,.,.
N#CC(=C1CCCC1)c1nc(-c2ccccc2O)cs1,12.6µM*,12.6µM*,10µM*,0.0%,-74.5%
COc1ccc(Br)cc1CNC(=O)Cn1nc(C)n2c(cc3cc(F)ccc32)c1=O,.,-17.6%,2.6%,1.0%,-6.5%[10.9 µM]
COc1ccccc1-c1noc(-c2ccco2)n1,20µM*,-23.5%,?,1.7%,-80.8%
O=C(NCCN1CCCCC1)c1ccc(Cn2c(SCc3ccccc3)nc3cccnc32)cc1,.,10µM*,12.6µM*,?,-12.3%[10.9 µM]
Cc1cccc2[nH]c(-c3ccc(NC(=O)c4ccco4)cc3)nc12,15.8µM*,-15.8%,?,3.9%,.
Cc1c2cnn(CC(=O)NCc3ccc(F)cc3)c(=O)c2c(C)n1Cc1cccc(Cl)c1,.,?,0.9%,0.5%,-6.6%[10.9 µM]

# Assay outcomes from PubChem BioAssay.
